Data taken from ChEMBL document CHEMBL1961873, “Compounds: GSK PKIS; Assays: Nanosyn kinase panel” (2012).

What was measured:
[1] = target: Platelet-derived growth factor receptor beta (Homo sapiens) (UniProt P09619); conditions: at 1 µM;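 further: each value is a mean percent inhibition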
[2] = target: Tyrosine-protein kinase FRK (Homo sapiens) (UniProt P42685); conditions: at 0.1 µM
[3] = target: Tyrosine-protein kinase FRK (Homo sapiens) (UniProt P42685); conditions: at 1 µM
[4] = target: Protein-tyrosine kinase 2-beta (Homo sapiens) (UniProt Q14289); conditions: at 0.1 µM
[5] = target: Protein-tyrosine kinase 2-beta (Homo sapiens) (UniProt Q14289); conditions: at 1 µM
[6] = target: Proto-oncogene tyrosine-protein kinase receptor Ret (Homo sapiens) (UniProt P07949); conditions: at 0.1 µM
[7] = target: Proto-oncogene tyrosine-protein kinase receptor Ret (Homo sapiens) (UniProt P07949); conditions: at 1 µM
[8] = system: Proto-oncogene tyrosine-protein kinase receptor Ret (Homo sapiens), P07949 [V804L]; conditions: at 0.1 µM
[9] = system: Proto-oncogene tyrosine-protein kinase receptor Ret (Homo sapiens), P07949 [V804L]; conditions: at 1 µM
[10] = system: Proto-oncogene tyrosine-protein kinase receptor Ret (Homo sapiens), P07949 [Y791F]; conditions: at 0.1 µM
[11] = system: Proto-oncogene tyrosine-protein kinase receptor Ret (Homo sapiens), P07949 [Y791F]; conditions: at 1 µM
[12] = target: Macrophage-stimulating protein receptor (Homo sapiens) (UniProt Q04912); conditions: at 0.1 µM
[13] = target: Macrophage-stimulating protein receptor (Homo sapiens) (UniProt Q04912); conditions: at 1 µM
[14] = target: Proto-oncogene tyrosine-protein kinase ROS (Homo sapiens) (UniProt P08922); conditions: at 0.1 µM
[15] = target: Proto-oncogene tyrosine-protein kinase ROS (Homo sapiens) (UniProt P08922); conditions: at 1 µM
[16] = target: Proto-oncogene tyrosine-protein kinase Src (Homo sapiens) (UniProt P12931); conditions: at 0.1 µM
[17] = target: Proto-oncogene tyrosine-protein kinase Src (Homo sapiens) (UniProt P12931); conditions: at 1 µM
[18] = target: Tyrosine-protein kinase Srms (Homo sapiens) (UniProt Q9H3Y6); conditions: at 0.1 µM
[19] = target: Tyrosine-protein kinase Srms (Homo sapiens) (UniProt Q9H3Y6); conditions: at 1 µM
[20] = target: Tyrosine-protein kinase SYK (Homo sapiens) (UniProt P43405); conditions: at 0.1 µM;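 further: reported percentages are mean inhibition values for SYK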

Sequence of Proto-oncogene tyrosine-protein kinase receptor Ret (Homo sapiens), P07949 [Y791F] (P07949 whole entry Y791F): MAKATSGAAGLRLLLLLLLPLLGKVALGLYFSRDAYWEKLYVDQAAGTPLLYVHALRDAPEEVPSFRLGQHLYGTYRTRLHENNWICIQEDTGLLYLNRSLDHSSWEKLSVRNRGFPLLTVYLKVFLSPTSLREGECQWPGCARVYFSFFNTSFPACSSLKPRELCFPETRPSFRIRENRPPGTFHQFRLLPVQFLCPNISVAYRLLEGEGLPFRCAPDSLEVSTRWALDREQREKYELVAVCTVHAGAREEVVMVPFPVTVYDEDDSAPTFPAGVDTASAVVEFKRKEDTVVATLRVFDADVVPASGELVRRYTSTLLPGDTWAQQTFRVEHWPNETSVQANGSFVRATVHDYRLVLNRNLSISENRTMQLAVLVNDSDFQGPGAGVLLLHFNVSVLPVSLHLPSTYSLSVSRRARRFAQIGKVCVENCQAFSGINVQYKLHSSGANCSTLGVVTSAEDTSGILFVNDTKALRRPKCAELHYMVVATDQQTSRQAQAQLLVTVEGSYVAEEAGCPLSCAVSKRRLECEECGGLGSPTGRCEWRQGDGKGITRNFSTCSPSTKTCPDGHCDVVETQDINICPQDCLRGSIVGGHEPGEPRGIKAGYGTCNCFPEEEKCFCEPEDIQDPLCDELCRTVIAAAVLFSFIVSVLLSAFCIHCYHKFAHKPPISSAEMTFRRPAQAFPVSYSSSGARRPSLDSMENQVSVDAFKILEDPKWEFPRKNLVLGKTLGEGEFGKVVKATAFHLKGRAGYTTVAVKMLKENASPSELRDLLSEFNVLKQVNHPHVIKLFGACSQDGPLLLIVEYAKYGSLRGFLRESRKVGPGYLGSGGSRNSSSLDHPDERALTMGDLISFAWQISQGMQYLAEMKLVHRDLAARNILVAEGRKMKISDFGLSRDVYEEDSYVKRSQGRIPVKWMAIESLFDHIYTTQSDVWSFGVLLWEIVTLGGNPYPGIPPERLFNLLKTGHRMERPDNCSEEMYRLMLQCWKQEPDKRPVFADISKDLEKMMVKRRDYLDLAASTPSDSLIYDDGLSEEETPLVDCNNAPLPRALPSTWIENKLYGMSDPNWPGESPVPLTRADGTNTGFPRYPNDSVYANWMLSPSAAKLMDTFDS
Sequence of Proto-oncogene tyrosine-protein kinase receptor Ret (Homo sapiens) (P07949 whole entry): as the sequence (P07949 whole entry Y791F) above, with F791Y counted along it
Sequence of Proto-oncogene tyrosine-protein kinase Src (Homo sapiens) (P12931 2-536 limits assumed): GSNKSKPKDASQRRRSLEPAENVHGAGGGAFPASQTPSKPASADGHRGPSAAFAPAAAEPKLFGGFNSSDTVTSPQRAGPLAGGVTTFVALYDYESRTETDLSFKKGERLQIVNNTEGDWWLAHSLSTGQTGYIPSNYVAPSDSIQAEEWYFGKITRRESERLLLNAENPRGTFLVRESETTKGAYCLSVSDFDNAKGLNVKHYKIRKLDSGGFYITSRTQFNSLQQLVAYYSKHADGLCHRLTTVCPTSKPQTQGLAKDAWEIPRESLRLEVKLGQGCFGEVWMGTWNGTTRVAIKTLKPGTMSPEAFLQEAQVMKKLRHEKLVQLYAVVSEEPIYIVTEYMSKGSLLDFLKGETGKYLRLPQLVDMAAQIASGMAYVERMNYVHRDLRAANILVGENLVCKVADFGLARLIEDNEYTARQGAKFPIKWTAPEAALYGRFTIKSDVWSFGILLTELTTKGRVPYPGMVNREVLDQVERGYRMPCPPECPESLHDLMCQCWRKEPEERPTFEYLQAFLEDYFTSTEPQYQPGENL
Sequence of Platelet-derived growth factor receptor beta (Homo sapiens) (P09619 whole entry): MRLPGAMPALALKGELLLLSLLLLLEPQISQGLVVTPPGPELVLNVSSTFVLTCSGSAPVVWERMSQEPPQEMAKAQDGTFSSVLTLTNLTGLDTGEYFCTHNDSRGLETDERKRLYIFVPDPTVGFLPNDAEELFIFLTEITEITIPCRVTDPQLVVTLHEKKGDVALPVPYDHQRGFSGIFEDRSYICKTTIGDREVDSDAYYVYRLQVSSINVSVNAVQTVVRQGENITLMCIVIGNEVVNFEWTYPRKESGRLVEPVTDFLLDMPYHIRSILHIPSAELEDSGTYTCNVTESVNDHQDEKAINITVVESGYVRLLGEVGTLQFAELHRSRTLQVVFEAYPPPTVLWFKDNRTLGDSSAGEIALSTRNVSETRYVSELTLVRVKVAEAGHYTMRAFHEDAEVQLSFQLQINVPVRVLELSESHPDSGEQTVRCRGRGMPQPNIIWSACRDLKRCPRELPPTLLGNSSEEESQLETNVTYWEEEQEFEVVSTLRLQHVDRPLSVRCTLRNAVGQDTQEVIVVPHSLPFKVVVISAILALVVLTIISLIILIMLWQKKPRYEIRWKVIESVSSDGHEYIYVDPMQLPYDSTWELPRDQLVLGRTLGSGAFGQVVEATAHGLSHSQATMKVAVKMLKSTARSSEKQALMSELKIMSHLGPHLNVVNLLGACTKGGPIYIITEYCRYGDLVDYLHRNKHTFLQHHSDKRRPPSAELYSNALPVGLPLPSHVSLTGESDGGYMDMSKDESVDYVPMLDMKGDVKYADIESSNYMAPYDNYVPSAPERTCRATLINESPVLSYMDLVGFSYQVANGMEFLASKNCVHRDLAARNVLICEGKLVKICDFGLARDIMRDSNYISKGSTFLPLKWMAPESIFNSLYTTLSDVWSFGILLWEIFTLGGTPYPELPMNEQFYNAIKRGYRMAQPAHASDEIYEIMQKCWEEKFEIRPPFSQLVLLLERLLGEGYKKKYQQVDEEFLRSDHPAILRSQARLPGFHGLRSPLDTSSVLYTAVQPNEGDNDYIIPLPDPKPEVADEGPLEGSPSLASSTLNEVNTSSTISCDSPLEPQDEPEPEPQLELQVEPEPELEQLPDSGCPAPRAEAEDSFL
Sequence of Proto-oncogene tyrosine-protein kinase ROS (Homo sapiens) (P08922 whole entry): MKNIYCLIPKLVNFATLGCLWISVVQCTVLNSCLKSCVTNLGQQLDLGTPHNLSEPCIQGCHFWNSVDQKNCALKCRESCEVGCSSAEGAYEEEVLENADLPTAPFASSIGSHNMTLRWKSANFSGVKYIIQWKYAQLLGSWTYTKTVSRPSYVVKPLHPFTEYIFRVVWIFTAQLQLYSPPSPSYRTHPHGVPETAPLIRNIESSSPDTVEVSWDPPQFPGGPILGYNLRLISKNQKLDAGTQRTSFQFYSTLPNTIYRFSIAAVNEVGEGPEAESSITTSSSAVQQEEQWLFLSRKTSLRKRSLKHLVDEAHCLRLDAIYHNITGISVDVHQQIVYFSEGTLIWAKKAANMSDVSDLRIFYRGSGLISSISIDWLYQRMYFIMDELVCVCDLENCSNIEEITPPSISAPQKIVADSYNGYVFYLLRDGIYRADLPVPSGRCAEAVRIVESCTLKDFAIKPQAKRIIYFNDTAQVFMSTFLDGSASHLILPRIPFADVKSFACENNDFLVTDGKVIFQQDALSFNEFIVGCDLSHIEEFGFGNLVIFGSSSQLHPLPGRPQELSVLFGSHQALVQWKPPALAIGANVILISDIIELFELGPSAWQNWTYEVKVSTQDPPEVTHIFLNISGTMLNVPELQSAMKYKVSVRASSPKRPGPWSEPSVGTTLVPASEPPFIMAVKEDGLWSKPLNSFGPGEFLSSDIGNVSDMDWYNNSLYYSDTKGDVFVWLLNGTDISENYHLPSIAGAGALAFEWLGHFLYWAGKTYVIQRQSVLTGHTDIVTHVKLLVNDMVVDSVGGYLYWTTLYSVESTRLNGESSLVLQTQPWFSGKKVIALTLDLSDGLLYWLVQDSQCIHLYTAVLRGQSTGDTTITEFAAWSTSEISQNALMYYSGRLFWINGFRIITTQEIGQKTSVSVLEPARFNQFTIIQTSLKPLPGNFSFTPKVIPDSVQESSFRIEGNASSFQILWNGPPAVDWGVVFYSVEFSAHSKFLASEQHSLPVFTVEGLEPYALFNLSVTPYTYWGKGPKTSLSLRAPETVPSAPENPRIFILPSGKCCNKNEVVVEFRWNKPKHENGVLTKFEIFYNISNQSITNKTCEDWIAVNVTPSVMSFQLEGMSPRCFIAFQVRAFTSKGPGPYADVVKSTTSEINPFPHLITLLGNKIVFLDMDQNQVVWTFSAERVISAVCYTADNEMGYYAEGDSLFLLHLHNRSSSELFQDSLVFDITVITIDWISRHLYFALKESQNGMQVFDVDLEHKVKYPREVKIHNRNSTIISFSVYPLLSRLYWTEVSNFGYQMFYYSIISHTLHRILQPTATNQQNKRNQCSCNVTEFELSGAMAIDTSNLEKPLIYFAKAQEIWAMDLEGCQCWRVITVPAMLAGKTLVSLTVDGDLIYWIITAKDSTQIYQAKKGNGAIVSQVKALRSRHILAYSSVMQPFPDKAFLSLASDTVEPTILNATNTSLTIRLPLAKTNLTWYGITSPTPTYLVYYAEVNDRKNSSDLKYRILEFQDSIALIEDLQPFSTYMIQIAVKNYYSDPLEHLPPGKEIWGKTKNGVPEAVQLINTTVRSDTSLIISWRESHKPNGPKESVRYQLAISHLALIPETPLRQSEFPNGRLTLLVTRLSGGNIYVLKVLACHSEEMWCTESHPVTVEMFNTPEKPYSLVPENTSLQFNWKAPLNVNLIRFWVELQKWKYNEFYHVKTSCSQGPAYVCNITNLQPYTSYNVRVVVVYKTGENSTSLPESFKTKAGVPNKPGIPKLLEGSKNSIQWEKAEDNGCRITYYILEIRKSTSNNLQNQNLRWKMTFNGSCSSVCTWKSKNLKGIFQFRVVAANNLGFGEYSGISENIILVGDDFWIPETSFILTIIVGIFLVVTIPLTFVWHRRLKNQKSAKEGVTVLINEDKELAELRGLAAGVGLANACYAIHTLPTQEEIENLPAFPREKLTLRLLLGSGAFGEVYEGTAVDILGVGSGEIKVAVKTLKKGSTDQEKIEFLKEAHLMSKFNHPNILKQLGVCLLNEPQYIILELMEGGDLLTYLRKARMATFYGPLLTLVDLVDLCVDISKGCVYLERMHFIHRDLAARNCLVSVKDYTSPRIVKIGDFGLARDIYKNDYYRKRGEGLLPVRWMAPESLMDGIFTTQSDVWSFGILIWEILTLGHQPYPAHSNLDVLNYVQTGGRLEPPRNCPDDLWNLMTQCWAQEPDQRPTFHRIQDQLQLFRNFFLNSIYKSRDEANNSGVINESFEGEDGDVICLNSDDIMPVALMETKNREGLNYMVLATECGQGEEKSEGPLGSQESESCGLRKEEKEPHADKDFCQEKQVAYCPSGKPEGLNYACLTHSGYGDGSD

SMILES	inhibition [1]	inhibition [2]	inhibition [3]	inhibition [4]	inhibition [5]	inhibition [6]	inhibition [7]	inhibition [8]	inhibition [9]	inhibition [10]	inhibition [11]	inhibition [12]	inhibition [13]	inhibition [14]	inhibition [15]	inhibition [16]	inhibition [17]	inhibition [18]	inhibition [19]	inhibition [20]
COc1cc2c(cc1Nc1nc(N3CCc4ccccc43)c3cc[nH]c3n1)N(C(=O)CN(C)C)CC2	3.27%	0.34%	0.69%	59.7%	90%	3.49%	9.16%	0.54%	4.92%	1.4%	8.94%	-4.18%	4.66%	70.2%	79.2%	1.56%	8.12%	0.05%	-1.29%	0.91%
CC1=C(C(=O)Nc2ccc3[nH]ncc3c2)C(c2ccc(Cl)c(Cl)c2)CC(=O)N1 (stereo not given)	6.02%	1.03%	7.47%	6.27%	8.74%	5.65%	22.8%	3.81%	16.5%	8.05%	25.4%	3.91%	15%	2.14%	8.67%	17.4%	24.9%	1.99%	-3.08%	-3.45%
Cc1ccc(C(=O)NC2CCCCC2)cc1-c1ccc(C(=O)NCC2CC2)cc1	9.04%	0.19%	0.68%	3.32%	9.58%	5.5%	7.84%	5.44%	4.79%	10.8%	23%	-5.44%	3.46%	6.22%	7.1%	0.23%	4.58%	2.6%	0.74%	-0.6%
Nc1ncnc2occ(-c3ccc(NC(=O)Nc4cccc(C(F)(F)F)c4)cc3)c12	94.8%	4.28%	21.2%	8.39%	32.3%	84.9%	87.2%	64.8%	79.9%	73.9%	86.3%	2.56%	27.7%	6%	21.7%	14.4%	52.8%	-4.22%	-3.07%	-4.82%
Cc1ccc(NC(=O)c2ccnc(N3CCCC3)c2)cc1-c1ccc(C(=O)NCC2CC2)cc1	13.4%	2.28%	2.38%	12.2%	9.43%	6.99%	9.44%	8.29%	9.54%	10.7%	11.4%	8.6%	6.95%	6.76%	12%	4.44%	9.16%	-3.02%	-4.02%	-0.79%
CN1CCC(C(=O)Nc2n[nH]c3nnc(-c4ccccc4)cc23)CC1	7.79%	2.63%	2.86%	13.3%	15.2%	1.29%	2.61%	4.66%	14.7%	3.08%	10%	-1.52%	14.1%	5.55%	9.8%	9.17%	8.13%	-0.14%	-5.75%	-4.25%
CCCN1CCC(Oc2cc(Nc3nc(Nc4cccc(F)c4C(N)=O)c4cc[nH]c4n3)c(OC)cc2Cl)CC1	8.63%	-0.17%	0.23%	38.2%	92.4%	7.67%	12.8%	3.55%	15.5%	4.36%	16.9%	1.16%	6.9%	8.27%	38.9%	-3.73%	6.62%	2.85%	0.37%	1.01%
COC(=O)Nc1nc2cc(Oc3cccc(NC(=O)Nc4cc(C(F)(F)F)ccc4F)c3)ccc2[nH]1	45.3%	-0.02%	1.37%	0.22%	-4.43%	17%	61.1%	4.35%	8.1%	9.63%	38.9%	6.28%	-2.46%	1.83%	2.46%	9.23%	5.13%	0.35%	-1.15%	0.17%
COc1ccc2cc(-c3c(-c4ccncc4)nc(-c4ccc([S+](C)[O-])cc4)n3C)ccc2c1 (stereo not given)	4.23%	2.23%	1.18%	3.6%	4.13%	4.55%	8.7%	3.54%	-0.15%	5.77%	-4.94%	4.56%	4.27%	4.08%	5.77%	4.77%	8.58%	-0.98%	-1.29%	-1.34%
NC(=O)c1cccc(Nc2nccc(Nc3cccc4[nH]ncc34)n2)c1	84%	61.6%	93.9%	9.7%	65.5%	37.8%	82.1%	5.88%	39.4%	46%	79.7%	1.43%	4.78%	21.8%	66%	86.3%	94.9%	8.24%	41.9%	-5.51%
CN(C)c1cc2c(Nc3ccc4nc(Cc5ccccc5)[nH]c4c3)ncnc2cn1	12.1%	-0.33%	3.88%	15.7%	11.8%	7.21%	13.2%	3.89%	7.59%	6.91%	27.9%	7.08%	3.46%	6.18%	11.8%	-0.18%	20.1%	1.22%	8.06%	-5.04%
CCc1cccc(NC(=O)Nc2ccc(Oc3ccc4nc(NC(=O)OC)[nH]c4c3)cc2)c1	56.3%	-0.04%	2.98%	0.73%	8.1%	72.8%	79.9%	35.6%	63.1%	53.5%	74.6%	5.94%	5.62%	-0.48%	0.49%	0.79%	5.84%	0.61%	1.28%	2.75%
O=C1NC(=O)C(c2ccc(Cl)cc2)=C1Nc1ccc(Cl)c(C(=O)O)c1	6.67%	-0.84%	0.85%	-2.28%	3.24%	3.14%	2.98%	0.34%	-0.69%	0.25%	-1.73%	-4.02%	2.12%	1.45%	3.13%	0.48%	-1.52%	0.85%	2.75%	-1%
O=C1NC(=O)C(N2CCc3ccccc32)=C1c1ccc(Cl)cc1	8.69%	2.55%	3.4%	8.33%	7.03%	2.35%	10.1%	7.17%	9.11%	11.4%	10.4%	-2.48%	2.52%	10.9%	14.1%	5.94%	15.5%	-2.77%	0.25%	-4.42%
Cc1nnc(-c2ccc(C)c(-c3ccc(C(=O)Nc4cccc(C#N)c4)cc3)c2)o1	10.9%	2.05%	2.02%	4.97%	6.48%	7.9%	12.9%	4.42%	8.03%	4.58%	15.7%	1.95%	3.79%	1.81%	1.44%	3.95%	6.82%	-0.52%	0.42%	3.5%
CS(=O)(=O)CCNCc1ccc(-c2ccc3ncnc(Nc4ccc(OCc5ccccc5)c(Cl)c4)c3c2)o1	5.7%	0.96%	2.22%	5.42%	5.81%	4.78%	9.58%	9.04%	12.4%	10.2%	12.1%	3.3%	5.38%	3.99%	4.36%	0.6%	3.9%	-0.03%	-0.79%	1.87%
Fc1cccc(COc2ccc(Nc3ncnc4sc(-c5cccs5)cc34)cc2Cl)c1	4.24%	1.12%	2.35%	-5.04%	3.37%	3.97%	0.68%	0.76%	2.26%	1.05%	2.09%	-5.24%	-0.08%	5.26%	4.79%	2.2%	2.77%	-1.04%	-1.24%	0.32%
